Measured values published in PubChem BioAssay (EPA / NIEHS).
Results filed as inconclusive are left out. Calls of active or inactive are those of the source. Rule for the calls, unless noted: active = hit-call score of the fitted dose curve at least 0.9, where 1 is the maximum; inconclusive = response in the unintended direction; inactive = score below 0.9. Peptide text beside a SMILES is read from it.

Experiments:
[1] = target: Agonist Androgen Response Element (ARE), AR (gene 367) (UniProt P10275); assay: OT_AR_ARELUC_AG_1440: Odyssey Thera (OT) 24-hour CHO-K1 Luciferase Assay for Agonist Androgen Response Element (ARE) (AID 2283379)
Method in brief: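 Agonist mode, 24 h exposure in CHO-K1 ARE-luciferase cells; values reflect luminescence induction over vehicle.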

[2] = target: Estrogen receptor beta (Homo sapiens) (UniProt Q92731); assay: OT_ER_ERbERb_1440: Odyssey Thera (OT) 24-hour HEK293T Protein-Complementation Assay for Estrogen Receptor-beta/-beta Homodimer (AID 2283380);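 note: fluorescence gain from ER beta LBD homodimer complementation read by laser scanning cytometry; scored as signal increase over DMSO baseline for both agonists and antagonists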
Method in brief: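 Fluorescence increase, nuclear for agonists or whole-cell for antagonists, relative to DMSO vehicle, quantified by laser scanning cytometer after fixation and Draq5 staining. Readout from 24 h treatment of HEK293T cells carrying complementation-paired ER beta LBD (aa 310-547).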

[3] = target: Estrogen receptor (Homo sapiens) (UniProt P03372); assay: OT_ERa_GFPERaERE_0480: Odyssey Thera (OT) 8-hour HeLa Transcription Induction Assay for Estrogen Receptor (AID 2283381; active = hit-call score of the fitted dose curve at least 0.9, where 1 is the maximum; inactive = score below 0.9)
Method in brief: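 HeLa cells expressing GFP reporter under estrogen response element, imaged 8 h after dosing. GFP induction quantified by high-content fluorescence microscopy image analysis; gain of signal fitted versus DMSO.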

[4] = target: Estrogen receptor (Homo sapiens) (UniProt P03372); assay: OT_ERa_GFPERaERE_0120: Odyssey Thera (OT) 2-hour HeLa Transcription Induction Assay for Estrogen Receptor (AID 2283382)
Method in brief: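 HeLa cells were dosed for 2 h, then GFP reporter induction was quantified by fluorescence microscopy with high-content image analysis. Gain of signal fitted against DMSO baseline.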

[5] = target: Bile acid receptor (Homo sapiens) (UniProt Q96RI1); assay: OT_FXR_FXRSRC1_0480: Odyssey Thera (OT) 8-hour HEK293T Protein-Complementation Assay for Farnesoid X receptor/SRC-1 Co-activator (AID 2283383)
Method in brief: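 HEK293T protein-fragment complementation assay: FXR and SRC-1 coactivator are fused to reporter fragments, and their interaction restores a fluorescent reporter. Readout was taken 8 h after dosing, with gain of signal fit relative to DMSO.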

[6] = target: Retinoic acid receptor RXR-alpha (Homo sapiens) (UniProt P19793); assay: OT_NURR1_NURR1RXRa_0480: Odyssey Thera (OT) 8-hour HEK293T Protein Complementation Assay for Nurr1/retinoid X receptor (RXR) (AID 2283385)
Method in brief: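 HEK293T cells expressing Nurr1 and RXRα fused to reporter fragments (protein-fragment complementation); fluorescence measured 8 h after dosing. Gain of signal fitted relative to DMSO.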

[7] = target: human Dopamine Transporter (DAT), SLC6A3 (gene 6531) (UniProt Q01959); assay: NVS_TR_hDAT: NovaScreen (NVS) Transporter Assay for human Dopamine Transporter (DAT) (AID 2283374);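 note: activity means loss of bound radioligand signal relative to DMSO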
Method in brief: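 Test chemicals were first screened in duplicate at 25 uM, with actives retested as concentration series. Displacement of a specific radioligand from cell-free human dopamine transporter was measured after 1 h by filtration and scintillation counting.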

[8] = target: human Norepinephrine Transporter (NET), SLC6A2 (gene 6530) (UniProt P23975); assay: NVS_TR_hNET: NovaScreen (NVS) Transporter Assay for human Norepinephrine Transporter (NET) (AID 2283377);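 note: cell-free membrane protein extracted from CHO cells expressing human NET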;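 for AC50: displacement of radioligand from human NET seen as loss of scintillation signal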
Method in brief: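 Scintillation counts of filter-retained radioligand served as the readout, taken 1 h post-dosing in a cell-free CHO-derived system. Test chemicals ran first at 25 uM in duplicate; confirmed hits were retested across concentrations.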

[9] = target: mouse Estrogen Receptor alpha (Era), Esr1 (gene 13982) (UniProt P19785); assay: NVS_NR_mERa: NovaScreen (NVS) Nuclear Receptor Binding Assay for mouse Estrogen Receptor alpha (Era) (AID 2283378);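 note: hit means loss of bound radioligand signal relative to DMSO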
Method in brief: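 Cell-free radioligand competitive displacement binding, read by filter-based scintillation counting 18 h after dosing. Primary screen run in duplicate at 25 uM, actives retested in concentration series; loss of signal versus DMSO.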

[10] = target: Peroxisome proliferator-activated receptor gamma (Homo sapiens) (UniProt P37231); assay: OT_PPARg_PPARgSRC1_0480: Odyssey Thera (OT) 8-hour Protein-Complementation Assay for Peroxisome Proliferator-activated Receptor Gamma / SRC-1 Co-activator (AID 2283387)
Method in brief: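 Split-YFP (IFP1/IFP2) PPARg/SRC-1 reporter, HEK293T, 37 °C, 5% CO2; 8 h compound; formaldehyde fix + Draq5; high-content imaging, N/C ratio, ≥350 cells/image, positive direction vs DMSO.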

[11] = target: Peroxisome proliferator-activated receptor gamma (Homo sapiens) (UniProt P37231); assay: OT_PPARg_PPARgSRC1_1440: Odyssey Thera (OT) 24-hour Protein-Complementation Assay for Peroxisome Proliferator-activated Receptor Gamma/ SRC-1 Co-activator (AID 2283388)
Method in brief: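 HEK293T transiently transfected with PPARg/SRC-1 split-Venus YFP fusions 48 h before dosing, then treated 24 h at 37C. Fixed cells imaged; nuclear/cytoplasmic 488 nm fluorescence ratio, gain of signal versus DMSO.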

[12] = target: Nuclear receptor subfamily 1 group I member 2 (Homo sapiens) (UniProt O75469); assay: NVS_NR_hPXR: NovaScreen (NVS) Nuclear Receptor Binding Assay for human Pregnane X Receptor (PXR) (AID 2283365);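 note: a drop in FRET signal versus DMSO baseline means the compound binds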
Method in brief: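 Cell-free TR-FRET binding assay with extracted human PXR protein, read 2 h after dosing. Primary screen run in duplicate at 25 uM, actives followed in concentration series; loss of signal fitted against DMSO baseline.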

[13] = target: Retinoic acid receptor RXR-alpha (Homo sapiens) (UniProt P19793); assay: OT_NURR1_NURR1RXRa_1440: Odyssey Thera (OT) 24-hour HEK293T Protein Complementation Assay for Nurr1/retinoid X receptor (RXR) (AID 2283386)
Method in brief: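 HEK293T protein-fragment complementation of Nurr1 and RXRα fused to reporter fragments; compounds 24 h. Fluorescence gain from reconstituted reporter fitted versus DMSO.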

Measured: AC50

mouse Estrogen Receptor alpha (Era), Esr1 (gene 13982), sequence (P19785 whole entry, looked up): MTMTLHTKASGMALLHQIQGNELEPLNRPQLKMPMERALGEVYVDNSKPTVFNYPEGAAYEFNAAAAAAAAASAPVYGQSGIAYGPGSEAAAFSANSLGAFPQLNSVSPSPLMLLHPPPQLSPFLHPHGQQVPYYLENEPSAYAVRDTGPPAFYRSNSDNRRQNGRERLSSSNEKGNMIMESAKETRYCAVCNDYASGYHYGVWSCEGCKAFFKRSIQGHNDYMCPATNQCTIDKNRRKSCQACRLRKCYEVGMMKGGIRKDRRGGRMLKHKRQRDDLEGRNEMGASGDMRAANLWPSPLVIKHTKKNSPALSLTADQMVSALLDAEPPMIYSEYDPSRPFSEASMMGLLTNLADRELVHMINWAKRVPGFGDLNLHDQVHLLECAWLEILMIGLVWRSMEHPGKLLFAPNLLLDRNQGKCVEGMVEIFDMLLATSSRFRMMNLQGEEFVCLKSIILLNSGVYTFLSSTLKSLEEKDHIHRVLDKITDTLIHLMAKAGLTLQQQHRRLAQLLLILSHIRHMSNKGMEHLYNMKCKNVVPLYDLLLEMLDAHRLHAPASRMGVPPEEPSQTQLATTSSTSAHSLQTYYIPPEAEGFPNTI
Bile acid receptor (Homo sapiens), sequence (Q96RI1 whole entry, looked up, the tested form may be a part): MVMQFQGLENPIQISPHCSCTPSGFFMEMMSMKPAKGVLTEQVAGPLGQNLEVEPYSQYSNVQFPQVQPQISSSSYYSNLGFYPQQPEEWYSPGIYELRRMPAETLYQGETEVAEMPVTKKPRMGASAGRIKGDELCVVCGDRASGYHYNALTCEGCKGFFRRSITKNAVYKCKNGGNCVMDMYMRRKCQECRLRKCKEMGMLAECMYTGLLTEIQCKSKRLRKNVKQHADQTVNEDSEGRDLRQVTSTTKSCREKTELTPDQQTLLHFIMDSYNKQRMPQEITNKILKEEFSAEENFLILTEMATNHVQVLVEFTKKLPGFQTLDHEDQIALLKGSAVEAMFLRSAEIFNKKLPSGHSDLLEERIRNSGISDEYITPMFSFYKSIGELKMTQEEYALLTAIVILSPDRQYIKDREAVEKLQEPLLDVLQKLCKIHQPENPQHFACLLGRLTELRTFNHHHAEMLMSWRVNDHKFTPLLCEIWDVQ
Estrogen receptor (Homo sapiens), sequence (P03372 whole entry, looked up): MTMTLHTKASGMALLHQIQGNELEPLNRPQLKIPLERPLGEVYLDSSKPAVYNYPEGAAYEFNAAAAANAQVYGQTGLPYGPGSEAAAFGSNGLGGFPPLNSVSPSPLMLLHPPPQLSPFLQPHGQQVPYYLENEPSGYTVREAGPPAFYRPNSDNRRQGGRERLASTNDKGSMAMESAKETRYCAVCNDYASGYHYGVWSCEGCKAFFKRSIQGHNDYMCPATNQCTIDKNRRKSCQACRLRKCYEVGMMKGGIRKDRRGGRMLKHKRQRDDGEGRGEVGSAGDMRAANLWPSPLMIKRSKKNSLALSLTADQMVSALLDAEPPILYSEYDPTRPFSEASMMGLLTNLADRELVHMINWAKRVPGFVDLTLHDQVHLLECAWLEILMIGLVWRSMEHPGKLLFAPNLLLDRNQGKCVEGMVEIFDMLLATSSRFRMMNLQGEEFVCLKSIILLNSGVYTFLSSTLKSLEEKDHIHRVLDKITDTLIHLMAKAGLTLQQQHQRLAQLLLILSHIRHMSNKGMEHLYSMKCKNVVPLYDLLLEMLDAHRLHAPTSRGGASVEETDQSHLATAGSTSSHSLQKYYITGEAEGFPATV
human Dopamine Transporter (DAT), SLC6A3 (gene 6531), sequence (Q01959 whole entry, looked up): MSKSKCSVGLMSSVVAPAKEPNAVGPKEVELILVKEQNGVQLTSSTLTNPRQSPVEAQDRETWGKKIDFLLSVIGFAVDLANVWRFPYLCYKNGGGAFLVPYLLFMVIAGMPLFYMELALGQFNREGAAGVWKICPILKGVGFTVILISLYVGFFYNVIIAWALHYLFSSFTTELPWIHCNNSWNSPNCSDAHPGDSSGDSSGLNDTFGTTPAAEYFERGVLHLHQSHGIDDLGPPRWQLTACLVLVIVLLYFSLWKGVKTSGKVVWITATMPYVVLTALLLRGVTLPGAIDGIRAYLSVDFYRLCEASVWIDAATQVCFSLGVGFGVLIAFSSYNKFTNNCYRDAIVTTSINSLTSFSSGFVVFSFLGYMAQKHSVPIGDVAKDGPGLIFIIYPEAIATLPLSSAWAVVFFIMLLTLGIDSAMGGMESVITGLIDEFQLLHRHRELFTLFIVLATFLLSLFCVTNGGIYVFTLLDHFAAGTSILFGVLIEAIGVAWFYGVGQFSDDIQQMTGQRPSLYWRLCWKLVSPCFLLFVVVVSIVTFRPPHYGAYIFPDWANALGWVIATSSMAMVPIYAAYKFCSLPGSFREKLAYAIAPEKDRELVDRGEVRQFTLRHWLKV
Retinoic acid receptor RXR-alpha (Homo sapiens), sequence (P19793 whole entry, looked up, the tested form may be a part): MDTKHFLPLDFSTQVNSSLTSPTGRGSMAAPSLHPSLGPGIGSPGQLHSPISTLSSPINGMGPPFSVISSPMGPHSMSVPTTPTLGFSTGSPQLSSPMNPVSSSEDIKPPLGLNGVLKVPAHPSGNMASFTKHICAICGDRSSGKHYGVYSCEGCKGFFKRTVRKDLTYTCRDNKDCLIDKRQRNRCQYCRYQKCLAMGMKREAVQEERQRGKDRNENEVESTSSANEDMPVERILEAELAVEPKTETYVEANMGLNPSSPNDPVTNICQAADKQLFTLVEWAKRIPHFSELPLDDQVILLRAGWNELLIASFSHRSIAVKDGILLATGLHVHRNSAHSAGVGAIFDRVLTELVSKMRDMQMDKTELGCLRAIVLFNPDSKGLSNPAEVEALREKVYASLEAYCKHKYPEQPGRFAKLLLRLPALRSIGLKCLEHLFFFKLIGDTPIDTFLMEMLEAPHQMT
Estrogen receptor beta (Homo sapiens), sequence (Q92731 whole entry, looked up, the tested form may be a part): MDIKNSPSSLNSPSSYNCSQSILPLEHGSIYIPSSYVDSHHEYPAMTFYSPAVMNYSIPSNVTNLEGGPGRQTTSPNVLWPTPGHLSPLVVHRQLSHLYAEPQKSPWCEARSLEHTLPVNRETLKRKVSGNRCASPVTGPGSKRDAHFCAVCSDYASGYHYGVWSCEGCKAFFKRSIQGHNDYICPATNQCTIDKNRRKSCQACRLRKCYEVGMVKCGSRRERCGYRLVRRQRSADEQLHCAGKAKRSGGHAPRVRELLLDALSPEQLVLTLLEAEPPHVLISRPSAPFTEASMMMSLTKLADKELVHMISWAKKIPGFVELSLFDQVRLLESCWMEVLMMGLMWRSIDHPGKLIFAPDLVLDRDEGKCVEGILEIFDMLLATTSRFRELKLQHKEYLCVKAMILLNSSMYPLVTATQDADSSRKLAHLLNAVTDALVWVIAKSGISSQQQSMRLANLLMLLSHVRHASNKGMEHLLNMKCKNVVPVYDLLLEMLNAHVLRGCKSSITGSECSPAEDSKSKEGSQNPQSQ
Peroxisome proliferator-activated receptor gamma (Homo sapiens), sequence (P37231 whole entry, looked up, the tested form may be a part): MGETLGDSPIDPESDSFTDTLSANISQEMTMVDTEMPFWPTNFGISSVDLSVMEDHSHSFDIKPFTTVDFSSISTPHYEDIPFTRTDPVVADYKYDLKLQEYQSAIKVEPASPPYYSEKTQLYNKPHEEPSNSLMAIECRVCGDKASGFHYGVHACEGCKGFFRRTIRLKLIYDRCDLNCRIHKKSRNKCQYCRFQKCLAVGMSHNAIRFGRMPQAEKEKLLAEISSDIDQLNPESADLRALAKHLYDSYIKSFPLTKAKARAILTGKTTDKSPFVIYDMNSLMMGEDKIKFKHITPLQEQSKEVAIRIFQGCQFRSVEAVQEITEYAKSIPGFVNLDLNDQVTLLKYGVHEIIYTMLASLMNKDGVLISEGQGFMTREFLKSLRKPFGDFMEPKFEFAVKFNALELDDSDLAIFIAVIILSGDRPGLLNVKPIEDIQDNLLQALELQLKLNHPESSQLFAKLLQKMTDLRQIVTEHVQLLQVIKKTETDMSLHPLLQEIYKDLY
Agonist Androgen Response Element (ARE), AR (gene 367), sequence (P10275 whole entry, looked up): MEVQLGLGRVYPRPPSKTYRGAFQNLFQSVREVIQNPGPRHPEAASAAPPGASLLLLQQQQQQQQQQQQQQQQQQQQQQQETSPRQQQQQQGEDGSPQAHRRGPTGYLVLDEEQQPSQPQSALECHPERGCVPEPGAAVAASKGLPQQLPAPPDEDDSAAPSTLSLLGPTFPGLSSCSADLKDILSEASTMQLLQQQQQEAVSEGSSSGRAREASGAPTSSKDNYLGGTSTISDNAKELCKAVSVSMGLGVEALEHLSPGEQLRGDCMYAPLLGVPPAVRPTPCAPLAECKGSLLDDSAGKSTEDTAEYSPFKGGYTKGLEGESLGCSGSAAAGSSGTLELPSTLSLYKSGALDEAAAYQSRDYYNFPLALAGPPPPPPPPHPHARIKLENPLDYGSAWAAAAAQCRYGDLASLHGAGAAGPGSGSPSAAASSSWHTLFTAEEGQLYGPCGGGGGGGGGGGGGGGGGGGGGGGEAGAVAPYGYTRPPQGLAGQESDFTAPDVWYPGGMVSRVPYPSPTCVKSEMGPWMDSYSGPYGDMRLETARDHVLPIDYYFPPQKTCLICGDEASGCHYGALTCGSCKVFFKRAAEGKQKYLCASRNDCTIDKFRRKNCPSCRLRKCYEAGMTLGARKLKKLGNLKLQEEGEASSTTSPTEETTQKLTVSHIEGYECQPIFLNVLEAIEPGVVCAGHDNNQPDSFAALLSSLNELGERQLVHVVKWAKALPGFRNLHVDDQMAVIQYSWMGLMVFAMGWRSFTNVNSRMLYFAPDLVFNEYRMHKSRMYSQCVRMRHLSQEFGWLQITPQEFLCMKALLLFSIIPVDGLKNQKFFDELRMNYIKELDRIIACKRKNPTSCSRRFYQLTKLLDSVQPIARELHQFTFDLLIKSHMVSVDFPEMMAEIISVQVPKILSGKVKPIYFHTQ

CCC[Si](OC)(OC)OC
inactive: [1] | [2] | [3] | [4] | [5] | [6]

c1ccc(-c2nc3ccccc3[nH]2)cc1
active: [7] 14.9 µM | [8] 12 µM

Cc1ccc(C)c(OCCCC(C)(C)C(=O)O)c1
inactive: [1] | [2] | [4] | [5]

CC(C)(c1ccccc1)c1ccc(Nc2ccc(C(C)(C)c3ccccc3)cc2)cc1
inactive: [9] | [4] | [6] | [10] | [11]

COC(=O)C=Cc1ccccc1
inactive: [8]

CC(=O)OCc1ccccc1
inactive: [1] | [2] | [4] | [6] | [10] | [11]

CO[Si](C)(C)OC
inactive: [9] | [2] | [4] | [6] | [10]

CCCCCCCCCC(C)=O
inactive: [1] | [2] | [4] | [10]

O=C(O)CC(C(=O)O)S(=O)(=O)O (stereo not given)
inactive: [12] | [4] | [6] | [10]

CC(C)C(=O)OCCOc1ccccc1
active: [7] 19.6 µM

Cc1c(C(=O)c2c[nH]n(C)c2=O)ccc(S(C)(=O)=O)c1C1=NOCC1
inactive: [1] | [2] | [3] | [4] | [6] | [10]

COc1ccc(C(=O)c2ccccc2)c(O)c1
active: [7] 16.4 µM | [2] 57.8 µM
inactive: [1] | [4] | [5] | [6] | [10] | [11]

O=C(OCc1ccccc1)c1ccc(O)cc1
active: [9] 1.08 µM | [2] 5.67 µM | [5] 50 µM | [13] 69.9 µM
inactive: [3] | [4] | [6] | [10]

Nc1ncnc2nc[nH]c12
inactive: [7]

N#Cc1ccc(C(c2ccc(C#N)cc2)n2cncn2)cc1
not listed: [7] | [8] | [9] | [11] | [12]
inactive: all other assays above

O=C(O)C1CCC(C(=O)O)CC1 (stereo not given)
inactive: [2] | [4] | [5] | [13] | [10]

CC1=CCC2CC1C2(C)C (stereo not given)
inactive: [2] | [3] | [4] | [10]

Nc1ccc(C(=O)O)cc1
inactive: [2] | [4] | [5] | [6] | [10]

C[Si]1(C)O[Si](C)(C)O[Si](C)(C)O[Si](C)(C)O[Si](C)(C)O1
inactive: [3] | [4] | [13] | [10] | [11]

O=C(Oc1ccccc1)c1ccccc1O
inactive: [4] | [6] | [10]

C=C[C@@]1(C)CC(=O)[C@]2(O)[C@@]3(C)[C@@H](O)CCC(C)(C)[C@@H]3[C@H](O)[C@H](OC(C)=O)[C@@]2(C)O1
inactive: [4] | [10] | [11]
active: [2] 27.4 µM | [3] 89.1 µM | [6] 0.183 µM | [13] 0.396 µM

CCN1CN(CC)CN(CC)C1
inactive: [2] | [3] | [4] | [5] | [6] | [10] | [11]

Oc1ccccc1Cc1ccccc1O
inactive: [3] | [4] | [10]
active: [2] 11.8 µM

CC1(C)[C@@H]2CC[C@@]1(C)C(=O)C2
inactive: [2] | [3] | [4] | [6]

O=C(O)/C=C/c1ccccc1
inactive: [4] | [13] | [10] | [11]

CCCCNC(=S)NCCCC
inactive: [2] | [4] | [5] | [6] | [13] | [10] | [11]

CCCC=C(C=O)CC
inactive: [2] | [3] | [4]

CCOC(=O)c1ccccc1C
inactive: [3] | [4] | [5] | [6] | [10]
active: [2] 29.4 µM

CCCCOCCOC(=O)COc1ccc(Cl)cc1Cl
inactive: [2] | [3] | [4] | [6] | [10]

C1CNCCN1
inactive: [2] | [4] | [10]

CC(=O)/C=C/C1C(C)=CCCC1(C)C (stereo not given)
inactive: [4] | [5] | [6] | [10] | [11]

CCCCCC(=O)OCC
inactive: [2] | [3] | [4] | [10] | [11]

CCC(C)(O)CCCC(C)C (stereo not given)
inactive: [3] | [4] | [5] | [13]

CCOC(=O)C1=NOC(c2ccccc2)(c2ccccc2)C1
inactive: [2] | [3] | [4] | [5] | [6] | [13] | [10]

NC(=O)Nc1ccccc1
inactive: [2] | [4] | [6]

CCC1COC(=O)O1 (stereo not given)
inactive: [4] | [5] | [6] | [10] | [11]

O=C(OCCc1ccccc1)c1ccccc1
inactive: [4] | [13] | [10] | [11]

CCCCC(CC)COS(=O)(=O)O (stereo not given)
inactive: [2] | [3] | [4] | [5] | [13]

O=C(O)CCC(=O)O
inactive: [4] | [13] | [10]

COC(=O)[C@H](Cc1ccccc1)NC(=O)[C@@H](N)CC(=O)O (H-Asp-Phe-OMe)
inactive: [3] | [4] | [5] | [6] | [10]

C=CCOC(=O)c1ccc(C(=O)OCC=C)c(C(=O)OCC=C)c1
inactive: [2] | [4] | [6] | [10]

CCCCCCC=O
inactive: [3] | [4] | [13] | [10] | [11]

CCCCC(C=O)CC (stereo not given)
inactive: [2] | [4] | [5] | [13] | [10]

CCCCCCO
inactive: [4] | [6] | [10]

CC(=O)OC(C)c1ccccc1 (stereo not given)
inactive: [2] | [3] | [4] | [13] | [10] | [11]

CN(C)Cc1cc(CN(C)C)c(O)c(CN(C)C)c1
inactive: [1] | [3] | [4] | [10]

CCCCCC[C@@H](O)C/C=C\CCCCCCCC(=O)OCC(O)CO (stereo not given in full)
inactive: [4] | [6] | [13] | [10] | [11]

CC(C)(C)N
inactive: [3] | [4] | [10]

CCCCCCCCC(CO)CCCCCC (stereo not given)
active: [4] 17.7 µM
inactive: [2] | [3] | [5] | [13] | [10]

Fc1ccc(Br)cc1
inactive: [4] | [6] | [10] | [11]

CC(=O)c1ccccc1O
inactive: [3] | [4] | [13] | [11]

CC12CCC(CC1)C(C)(C)O2
inactive: [4] | [5] | [10] | [11]

CCCCCCCCCCCC(=O)N(C)CC(=O)O
inactive: [2] | [4] | [6] | [10] | [11]
